Reference: PubChem BioAssay (Tox21)
Where “and” joins values, the source holds several entries; their conditions need not be identical. Identical values can stand only once. Inconclusive results are not listed. Calls of active or inactive are those of the source. Unless noted, the call rests on the fitted dose curve.

Molecular target: Thyrotropin receptor (Homo sapiens) (UniProt P16473)
Assay: qHTS assay to identify small molecule agonists of the thyroid stimulating hormone receptor (TSHR) signaling pathway (AID 1224843); further: nearly all actives have a fitted effect of over 45% in size
Settings: TSHR-HEK293 cells, cAMP HTRF, agonist mode, 30 min; series mostly up to 92.4 µM; activation: at the top concentration
Procedure, shortened: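 TSHR-expressing HEK293 cells (800 per well) were exposed to compounds for 30 min at room temperature. cAMP was then detected by HTRF competition with cAMP-d2 and anti-cAMP cryptate, read after 1 h at room temperature. Fifteen concentrations, triplicate.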
On the % scale 0 is the no-effect control and ±100 the full control effect; potency means the concentration at half of the fitted maximal effect.

Thyrotropin receptor (Homo sapiens), sequence (P16473 whole entry, looked up): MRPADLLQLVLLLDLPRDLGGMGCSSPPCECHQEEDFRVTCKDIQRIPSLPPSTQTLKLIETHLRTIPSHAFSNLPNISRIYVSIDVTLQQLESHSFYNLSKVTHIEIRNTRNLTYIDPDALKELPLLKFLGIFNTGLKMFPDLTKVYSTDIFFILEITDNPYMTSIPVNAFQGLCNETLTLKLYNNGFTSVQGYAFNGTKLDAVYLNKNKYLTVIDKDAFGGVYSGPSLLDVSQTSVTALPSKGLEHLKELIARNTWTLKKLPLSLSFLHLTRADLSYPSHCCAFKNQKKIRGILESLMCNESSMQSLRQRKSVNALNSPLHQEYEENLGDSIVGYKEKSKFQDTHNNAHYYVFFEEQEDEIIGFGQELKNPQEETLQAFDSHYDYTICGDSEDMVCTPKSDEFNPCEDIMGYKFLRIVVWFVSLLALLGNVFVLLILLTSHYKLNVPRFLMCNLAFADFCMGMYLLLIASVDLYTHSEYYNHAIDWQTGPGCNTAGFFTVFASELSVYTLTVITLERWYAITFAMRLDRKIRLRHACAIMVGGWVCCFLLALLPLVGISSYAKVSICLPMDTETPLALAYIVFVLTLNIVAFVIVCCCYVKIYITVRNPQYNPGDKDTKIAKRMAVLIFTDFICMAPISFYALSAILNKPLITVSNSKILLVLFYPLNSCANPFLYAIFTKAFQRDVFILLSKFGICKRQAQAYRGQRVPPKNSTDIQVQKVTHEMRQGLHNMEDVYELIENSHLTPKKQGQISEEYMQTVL

Structure (SMILES)	activation	Potency
Cc1nc(N(C)C)nc(OC(=O)N(C)C)c1C	0.527% (inactive)	
FC(Cl)(Cl)C(F)(Cl)Cl	-1.91% (inactive)	
CC(Oc1cccc(Cl)c1)C(=O)O (stereo not drawn)	5.14% (inactive)	
CC(Cc1ccccc1)NCc1ccccc1Cl (stereo not drawn)	-13.8% [at 42.5 µM] (inactive)	
CCCCOC(=O)CCC(=O)OCCCC	3.16% (inactive)	
CCCSP(=S)(OCC)Oc1ccc(SC)cc1 (stereo not drawn)		19.3 µM (active)
C[C@@H]1C[C@@H]([C@H](O)CC2CC(=O)NC(=O)C2)C(=O)[C@@H](C)C1		inactive
O=C=NC1CCCCC1	-0.396% (inactive)	
C1CS1	-1.1% (inactive)	
O=C(N[C@H]1CN2CCC1CC2)c1ccc2c(c1)OCCO2	0.818% (inactive)	
CON(C)C(=O)Nc1ccc(Cl)cc1	3.69% (inactive)	
CCOP(=S)(S)OCC	10% (inactive)	
CCc1ccccc1N	1.94% (inactive)	
COc1cc(CC#N)cc(OC)c1OC	5.13% [at 42.5 µM] (inactive)	
C[C@H]1O[C@H](OC2[C@@H](O)[C@@H](O)C(O)[C@H](O)[C@H]2O)[C@@H](N)C[C@@H]1N=C(N)C(=O)O (stereo partly drawn)	0.393% (inactive)	
CCOC(=O)c1cncn1C(C)c1ccccc1 (stereo not drawn)	10.1% [at 42.5 µM] (inactive)	
CCCCCCCCCCCCCCCl	-3.75% (inactive)	
CC(C)(C)c1ccc(CCOc2ncnc3ccccc23)cc1	0.758% (inactive)	
N#CC(C#N)=C(C#N)C#N	5.95% (inactive)	
CCCCCCCCP(=O)(O)O	2.77% (inactive)	
O=[N+]([O-])O[C@H]1CO[C@H]2[C@@H]1OC[C@H]2O[N+](=O)[O-]	-4.97% [at 42.5 µM] (inactive)	
O=C(N/N=C/c1ccc([N+](=O)[O-])o1)c1cc([N+](=O)[O-])cc([N+](=O)[O-])c1O	-0.222% [at 42.5 µM] (inactive)	
CCC(C)(C)c1ccc(O)c(C(C)(C)CC)c1		13.5 µM (active) and 24.3 µM (active)
O=C(O)C(F)(F)C(F)(F)C(F)(F)C(F)(F)C(F)(F)F	14.1% (inactive)	
CN1CC[C@]23c4c5ccc(O)c4O[C@H]2[C@@H](O)C=C[C@H]3[C@H]1C5	-7.69% (inactive)	
ClCc1ccccc1Cl	-6.72% (inactive)	
CN(C1CCCCC1)C1CCCCC1	-1.74% (inactive)	
N#CC(C#N)=Cc1ccc(O)c(O)c1	0.119% [at 42.5 µM] (inactive)	
CCOc1cccc(C2(N3CCN(c4ccccc4)CC3)CCC(C)CC2)c1 (stereo not drawn)	-2.09% (inactive)	

System: not listed separately
Assay: qHTS assay to identify small molecule agonists of the hypoxia (HIF-1) signaling pathway - cell viability counter screen (AID 1224844); further: nearly all actives have a fitted effect of over 50% in size
Settings: HRE-bla ME-180 viability, CellTiter-Glo luminescence, 17 h; series mostly up to 76.8 µM; activity change, negative = cytotoxicity: at the top concentration
Procedure, shortened: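 ME-180 HRE-bla cells, 2,000/well, 0.5% dialyzed FBS; 5 hr settle, 17 hr compound at 37C/5% CO2; CCF4-AM reporter read first, then CellTiter-Glo luminescence after 30 min RT.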

Structure (SMILES)	activity change, negative = cytotoxicity	Potency
Cc1nc(N(C)C)nc(OC(=O)N(C)C)c1C	1.7% (inactive)	
FC(Cl)(Cl)C(F)(Cl)Cl	0.617% (inactive)	
CC(Oc1cccc(Cl)c1)C(=O)O (stereo not drawn)	0.904% (inactive)	
CC(Cc1ccccc1)NCc1ccccc1Cl (stereo not drawn)	6.04% [at 35.3 µM] (inactive)	
CCCCOC(=O)CCC(=O)OCCCC	12.7% (inactive)	
CCSCc1ccccc1OC(=O)NC	6.65% (inactive)	
CCCSP(=S)(OCC)Oc1ccc(SC)cc1 (stereo not drawn)	-6.08% (inactive)	
C[C@@H]1C[C@@H]([C@H](O)CC2CC(=O)NC(=O)C2)C(=O)[C@@H](C)C1		379 nM (active)
O=C=NC1CCCCC1	0.265% (inactive)	
C1CS1	-6.62% (inactive)	
O=C(N[C@H]1CN2CCC1CC2)c1ccc2c(c1)OCCO2	-8.64% (inactive)	
CON(C)C(=O)Nc1ccc(Cl)cc1	-0.0801% (inactive)	
CCOP(=S)(S)OCC	3.69% (inactive)	
CCCC[N+]1(C)[C@@H]2CC(OC(=O)[C@H](CO)c3ccccc3)C[C@H]1[C@@H]1O[C@@H]12 (stereo partly drawn)	-1.67% [at 35.3 µM] (inactive)	
COc1cc(CC#N)cc(OC)c1OC	-0.0942% [at 35.3 µM] (inactive)	
C[C@H]1O[C@H](OC2[C@@H](O)[C@@H](O)C(O)[C@H](O)[C@H]2O)[C@@H](N)C[C@@H]1N=C(N)C(=O)O (stereo partly drawn)	5.64% (inactive)	
CCOC(=O)c1cncn1C(C)c1ccccc1 (stereo not drawn)	-8.89% [at 35.3 µM] (inactive)	

Structure (SMILES)	activity change, negative = cytotoxicity	Potency
CCCCCCCCCCCCCCCl	1.68% (inactive)	
CC(C)(C)c1ccc(CCOc2ncnc3ccccc23)cc1	5.5% (inactive)	
N#CC(C#N)=C(C#N)C#N	-4.62% (inactive)	
COc1cc(C[C@@H](C)N)c(OC)cc1Br	-1.23% (inactive)	
CC1(C)CC(=O)CC(C)(C)N1[O]	1.95% (inactive)	
CC(C)(C)N(NC(=O)c1ccc(Cl)cc1)C(=O)c1ccccc1	-19.9% (inactive)	
O=[N+]([O-])O[C@H]1CO[C@H]2[C@@H]1OC[C@H]2O[N+](=O)[O-]	-1.23% [at 35.3 µM] (inactive)	
COC(=O)Cc1ccccc1	3.4% (inactive)	
C#C[C@]1(O)CC[C@H]2[C@@H]3CCC4=CC(=O)CCC4=C3C=C[C@@]21CC	6.63% [at 35.3 µM] (inactive)	
CC(O)CN1CCN(CC(=O)[O-])CCN(CC(=O)[O-])CCN(CC(=O)[O-])CC1.[Gd+3] (stereo not drawn)	-0.226% [at 35.3 µM] (inactive)	
O=C(N/N=C/c1ccc([N+](=O)[O-])o1)c1cc([N+](=O)[O-])cc([N+](=O)[O-])c1O	-9.39% [at 35.3 µM] (inactive)	
O=C(Cc1ccccc1)c1ccccc1	1.84% (inactive)	
O=C(O)C(F)(F)C(F)(F)C(F)(F)C(F)(F)C(F)(F)F	-12.1% (inactive)	
CN1CC[C@]23c4c5ccc(O)c4O[C@H]2[C@@H](O)C=C[C@H]3[C@H]1C5	4.36% (inactive)	
CN(C1CCCCC1)C1CCCCC1	-5.1% (inactive)	
N#CC(C#N)=Cc1ccc(O)c(O)c1	-3.56% [at 35.3 µM] (inactive)	

System: not listed separately
Assay: qHTS assay to identify small molecule agonists of H2AX (AID 1224845; active means well fitted activation curve with a large enough effect in the signal ratio in the repeat runs, not every such curve was filed as active; the % refers to the signal ratio)
Settings: CHO-K1 phospho-H2AX Ser139 HTRF, 3 h; series mostly up to 154 µM; activation (H2AX phosphorylation): at the top concentration
Procedure, shortened: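 Wild-type CHO-K1 cells plated overnight, then exposed 3 hr at 37C to compounds at 15 concentrations (0.76% DMSO). Lysed, then HTRF anti-pH2AX(S139)-cryptate/anti-H2AX-d2 detection after 24 hr at room temperature; emissions 665 and 620 nm.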

Structure (SMILES)	activation (H2AX phosphorylation)	Potency
Cc1nc(N(C)C)nc(OC(=O)N(C)C)c1C	-1.93% (inactive)	
FC(Cl)(Cl)C(F)(Cl)Cl	-2.69% (inactive)	
CC(Oc1cccc(Cl)c1)C(=O)O (stereo not drawn)	0.666% (inactive)	
CC(Cc1ccccc1)NCc1ccccc1Cl (stereo not drawn)	-0.0539% [at 70.9 µM] (inactive)	
CCCCOC(=O)CCC(=O)OCCCC	-0.409% (inactive)	
CCSCc1ccccc1OC(=O)NC	0.736% (inactive)	
CCCSP(=S)(OCC)Oc1ccc(SC)cc1 (stereo not drawn)	-0.0214% (inactive)	
O=C=NC1CCCCC1	0.716% (inactive)	
C1CS1	-1.28% (inactive)	
O=C(N[C@H]1CN2CCC1CC2)c1ccc2c(c1)OCCO2	0.108% (inactive)	
CON(C)C(=O)Nc1ccc(Cl)cc1	-1.8% (inactive)	
CCOP(=S)(S)OCC	-2.94% (inactive)	
CCc1ccccc1N	0.986% (inactive)	
CCCC[N+]1(C)[C@@H]2CC(OC(=O)[C@H](CO)c3ccccc3)C[C@H]1[C@@H]1O[C@@H]12 (stereo partly drawn)	-3.07% [at 70.9 µM] (inactive)	
COc1cc(CC#N)cc(OC)c1OC	-4.84% [at 70.9 µM] (inactive)	
C[C@H]1O[C@H](OC2[C@@H](O)[C@@H](O)C(O)[C@H](O)[C@H]2O)[C@@H](N)C[C@@H]1N=C(N)C(=O)O (stereo partly drawn)	-0.396% (inactive)	
CCOC(=O)c1cncn1C(C)c1ccccc1 (stereo not drawn)	-2.6% [at 70.9 µM] (inactive)	
CCCCCCCCCCCCCCCl	0.678% (inactive)	

Structure (SMILES)	activation (H2AX phosphorylation)	Potency
CC(C)(C)c1ccc(CCOc2ncnc3ccccc23)cc1	-0.175% (inactive)	
N#CC(C#N)=C(C#N)C#N	-0.0808% (inactive)	
CCCCCCCCP(=O)(O)O	-2.02% (inactive)	
COc1cc(C[C@@H](C)N)c(OC)cc1Br	0.0844% (inactive)	
CC1(C)CC(=O)CC(C)(C)N1[O]	0.0706% (inactive)	
CC(C)(C)N(NC(=O)c1ccc(Cl)cc1)C(=O)c1ccccc1	0.95% (inactive)	
O=[N+]([O-])O[C@H]1CO[C@H]2[C@@H]1OC[C@H]2O[N+](=O)[O-]	-4.19% [at 70.9 µM] (inactive)	
COC(=O)Cc1ccccc1	-3.42% (inactive)	
CC(O)CN1CCN(CC(=O)[O-])CCN(CC(=O)[O-])CCN(CC(=O)[O-])CC1.[Gd+3] (stereo not drawn)	-0.439% [at 70.9 µM] (inactive)	
O=C(N/N=C/c1ccc([N+](=O)[O-])o1)c1cc([N+](=O)[O-])cc([N+](=O)[O-])c1O	0.1% [at 70.9 µM] (inactive)	
CCC(C)(C)c1ccc(O)c(C(C)(C)CC)c1		56 µM (active) and 35.7 µM (active)
O=C(Cc1ccccc1)c1ccccc1	-0.436% (inactive)	
O=C(O)C(F)(F)C(F)(F)C(F)(F)C(F)(F)C(F)(F)F	-0.145% (inactive)	
CN1CC[C@]23c4c5ccc(O)c4O[C@H]2[C@@H](O)C=C[C@H]3[C@H]1C5	-0.244% (inactive)	
ClCc1ccccc1Cl	-0.446% (inactive)	
CN(C1CCCCC1)C1CCCCC1	-0.526% (inactive)	
C=C(Cl)Cl	1.04% (inactive)	
CCOc1cccc(C2(N3CCN(c4ccccc4)CC3)CCC(C)CC2)c1 (stereo not drawn)	-0.342% (inactive)	
